The list is not random: actives were taken first. Their share in the collection is about 8.3%.
FMDV antiviral: antivirals against foot and mouth disease virus | FMDV antiviral cell-based qHTS | Potency, µM (series often up to 57.9 µM), for the others: top-dose activity change, negative = inhibition, hits mostly inhibitors | hit rate 1.2% among 410,000; calls by dose curve; tested in HEK293T cells; also: read-out not given here; potency is read from the fitted curve at half-maximal effect; % is scaled to controls: 0 for no effect and ±100 for the full control effect; nearly all actives have a fitted effect of over 45% in size
FBPA Giardia inh: inhibitors of Giardia lamblia fructose-1,6-bisphosphate aldolase; hit rate 0.71% among 290,000; A8B2U2; Potency, µM (series often up to 59.6 µM), for inactives: top-dose activity, negative = inhibition, hits mostly inhibitors; purified Giardia FBPA; also: potency is read from the fitted curve at half-maximal effect; % is scaled to controls: 0 for no effect and ±100 for the full control effect; nearly all actives have a fitted effect of over 55% in size
Target sequence (A8B2U2 whole entry, looked up): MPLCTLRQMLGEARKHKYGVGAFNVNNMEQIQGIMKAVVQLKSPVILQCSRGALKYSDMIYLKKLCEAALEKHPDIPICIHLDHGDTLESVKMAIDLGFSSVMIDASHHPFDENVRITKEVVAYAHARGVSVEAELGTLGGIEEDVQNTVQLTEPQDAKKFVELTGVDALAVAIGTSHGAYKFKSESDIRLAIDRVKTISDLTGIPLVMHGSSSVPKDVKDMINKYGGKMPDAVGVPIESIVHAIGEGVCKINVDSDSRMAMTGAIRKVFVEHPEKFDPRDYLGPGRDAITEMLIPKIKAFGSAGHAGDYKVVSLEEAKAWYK
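Giardia FBPA (40 nM reagent) was preincubated 10 min at RT with compound (up to 57.5 uM final), then substrate plus GAPDH/TPI/NAD/arsenate coupling system with diaphorase/resazurin was added; resorufin fluorescence (525/598 nm) was read after 20 min.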
Lassa entry inh: blocks Lassa virus binding to or entry into cells | AID 540256 | Lassa virus pseudotype entry inhibition, cell reporter | hit rate 1.2% among 300,000 | Potency, µM (series often up to 37.9 µM), inactives show top-dose activity change, negative = inhibition, usual class: inhibitors; calls by dose curve; tested in HEK293 cells; also: potency is read from the fitted curve at half-maximal effect; % is scaled to controls: 0 for no effect and ±100 for the full control effect; nearly all actives have a fitted effect of over 50% in size
Marburg entry inh: Marburg virus entry inhibition. Marburg virus pseudotyped entry inhibition, cell reporter. hit rate 1.8% among 300,000. Potency, µM (series often up to 37.8 µM), without a hit: at the highest dose activity change, negative = inhibition, hits mostly inhibitors. AID 540276; calls by dose curve; tested in HEK293 cells; also: potency is read from the fitted curve at half-maximal effect; % is scaled to controls: 0 for no effect and ±100 for the full control effect
HCV inhibitor: blocks hepatitis C virus. Potency, µM (doses to about 41.8 µM), without a hit: at the top dose activity change, negative = inhibition, usual class: inhibitors. Huh7.5.1 HCVcc-Cre infection, luciferase reporter, 44 h. hit rate 3.4% among 340,000. AID 651820; also: potency is read from the fitted curve at half-maximal effect; % is scaled to controls: 0 for no effect and ±100 for the full control effect
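A cell-based infection assay in which seeded cells (1,000 per well) receive test compound after 4 h, are inoculated with HCVcc-Cre at approximately 0.5 moi, and are incubated 44 h before luminescence detection.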
HCMV inh: inhibitors of human cytomegalovirus. activity change, negative = inhibition, % at 57.5 µM. hit rate 4.5% among 410,000. HFF cells, HCMV-luciferase reporter, 72 h; active compounds read low. AID 1259415; in the data active = activity change below about -60%; inconclusive = no clear call, values can overlap the other calls; inactive = above about -39%; also: % is scaled to controls: 0 for no effect and ±100 for the full control effect
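Luciferase read-out from HCMV-luciferase-infected HFFs (MOI 1 PFU/cell) 72 h post infection at 37C; compounds added after 16 h cell attachment; activity normalized between buffer-only basal and Salinomycin (10uM) inhibitor controls.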
HCV confirm: HCV inhibition, cherry-pick confirmation; shares compounds with HCV inhibitor; HCVcc-Cre infectious virus cell assay, luciferase, inhibition; Potency, µM (titrated, usually from 41.8 µM), for inactives: at the top dose activity, negative = inhibition, usual class: inhibitors; hit rate 78% among 640; AID 720575; also: potency is read from the fitted curve at half-maximal effect; nearly all actives have a fitted effect of over 80% in size
HCV host tox: toxic to HCV host cells, flagging false HCV inhibitors | shares compounds with HCV inhibitor | HCV host cell line cytotoxicity counterscreen | Potency, µM (doses to about 41.8 µM), for the others: top-dose activity change, negative = cytotoxicity, hits mostly inhibitors | hit rate 22% among 640 | AID 720576;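 also: potency is read from the fitted curve at half-maximal effect; 44 h compound exposure; % is scaled to controls: 0 for no effect and ±100 for the full control effect; nearly all actives have a fitted effect of over 55% in size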
* = called active by the depositor; ? = inconclusive; . = no result shown; [ ] = another dose, or the depositor's remark. Unless noted, calls follow the shape of the dose curve; as a rule, active = well fitted curve in the direction sought with a large enough effect; inconclusive = small, poorly fitted or top-dose-only effect, or another doubt; inactive = no such curve, though single readings can be large; an effect the other way counts as inactive or inconclusive.

SMILES	FMDV antiviral	FBPA Giardia inh	Lassa entry inh	Marburg entry inh	HCV inhibitor	HCMV inh	HCV confirm	HCV host tox
CCOc1nc(-c2ccccc2O)nc2ccccc12	.	7.1%	2.1%	3.3%	?	3.9	6.28µM*	0.887µM*
Cc1ccccc1NC(=O)OCc1cccnc1Sc1ccc(Cl)cc1	?	-0.1%	?	11.9%	?	-39.0	.	.
CC(=O)c1ccc(OCC(O)CN2CCN(Cc3ccccc3)CC2)cc1 (stereo unspecified)	0.0%	?	.	.	-11.3%	.	.	.
O=C(c1ccc(Br)c([N+](=O)[O-])c1)N1CCN(Cc2ccccc2)CC1	-27.2%	0.8%	.	.	-13.8%	14.9	.	.
O=S(=O)(NCc1nc2cccnc2n1Cc1ccccc1Cl)c1ccc2c(c1)CCCC2	28.1%	.	-1.6%[46.1 µM]	.	.	-12.2	.	.
CNC(=O)NC(=O)C(C)OC(=O)c1c2c(nc3ccccc13)/C(=C/c1cccs1)CC2 (stereo unspecified)	-16.9%	-9.3%	?	?	2.82µM*	-10.6	1.77µM*	17.7µM*
COc1cc(OC)c(NC(=O)c2nn(C)c3c2COc2ccccc2-3)cc1Cl	-3.1%	.	-28.1%[46.1 µM]	-16.7%[46.1 µM]	.	-14.9	.	.
O=C(Nc1cc(C(F)(F)F)ccc1N1CCCCC1)c1ccc(Br)o1	16.3%	.	-17.0%	-25.7%	5.01µM*	-12.1	14.1µM*	8.5%

Screening data as filed in PubChem.
